Results filed as inconclusive are left out. Entries that show only a call come without a potency. Unmarked numbers belong to inactive results. Calls of active or inactive are those of the source. Calls follow the shape of the dose curve; as a rule, active = well fitted curve in the direction sought with a large enough effect; inconclusive = small, poorly fitted or top-dose-only effect, or another doubt; inactive = no such curve, though single readings can be large; an effect the other way counts as inactive or inconclusive.
How the values were obtained:
[1] = P-glycoprotein substrates identified in KB-3-1 adenocarcinoma cell line, qHTS therapeutic library screen (AID 1346986); also: nearly all actives have a fitted effect of over 60% in size
Outline: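 Cells seeded 500/well in DMEM/10% FCS; compounds pinned in dose-response; 72 h incubation; CellTiter-Glo added, 5 min, luminescence. KB-8-5-11 run ±tariquidar to test reversal of P-gp resistance.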

[2] = P-glycoprotein substrates identified in KB-8-5-11 adenocarcinoma cell line, qHTS therapeutic library screen (AID 1346987); also: nearly all actives have a fitted effect of over 65% in size; as to activity change, negative = cytotoxicity: series mostly up to about 44 µM
Outline: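 Steps: plate 500 KB-8-5-11 cells/well in DMEM + 10% FCS (colchicine removed); pin compounds in dose-response; incubate 72 h, 37 degree C, 5% CO2; add CellTiter-Glo, 5 min; read luminescence.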

[3] = system: Zika virus NS2B-NS3 protease (linked construct); test: Primary screen NINDS Rhodamine qHTS for Zika virus inhibitors (AID 1347160); also: nearly all actives have a fitted effect of over 55% in size
Outline: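 Purified linked NS2B-NS3 protease (NS2B hydrophilic domain joined to NS3 protease by flexible linker), 25 nM in 10 mM Tris-HCl pH 8.0, 0.01% Tween 20. Compounds titrated, 15 min preincubation at room temperature; 1.5 microM Rhodamine110 substrate, FITC fluorescence change over 15 min.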

[4] = system: Zika virus NS2B-NS3 protease (unlinked complex); test: Primary screen GU Rhodamine qHTS for Zika virus inhibitors: Unlinked NS2B-NS3 protease assay (AID 1347159); also: nearly all actives have a fitted effect of over 60% in size
Outline: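 Noncovalent NS2B hydrophilic domain–NS3 protease domain complex (25 nM) preincubated 15 min at room temperature with compounds (up to 114 microM) in 10 mM Tris-HCl pH 8.0, 0.01% Tween 20; 1.5 microM Rhodamine110 substrate added, fluorescence change over 15 min fitted to Hill equation.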

## C/C=C1/[C@H](O[C@@H]2O[C@H](CO)[C@@H](O)[C@H](O)[C@H]2O)OC=C(C(=O)OC)[C@H]1CC(=O)OCCc1ccc(OC(=O)C[C@@H]2C(C(=O)OC)=CO[C@@H](O[C@@H]3O[C@H](CO)[C@@H](O)[C@H](O)[C@H]3O)/C2=C/C)cc1
[1]
  outcome: inactive [at 9.29 µM]
[2]
  activity change, negative = cytotoxicity: 6.56% [at 9.29 µM]
[3]
  Potency: inactive

## CC(C)C1CCC(CO)=CC1/C=C(\CO)C(=O)OCC1(O)CCC(C(C)C)C2C=C(C(=O)O)COC(=O)C21 (stereo unspecified)
[1]
  Potency: inactive
[2]
  Potency: inactive
[3]
  Potency: inactive

## CC(=O)/C=C/C1(O)C(C)CC(O[C@@H]2O[C@H](CO)[C@@H](O)[C@H](O)[C@H]2O)CC1(C)C (stereo partly specified)
[1]
  Potency: inactive
[2]
  Potency: inactive
[3]
  Potency: inactive

## COC(=O)[C@]1(Cc2ccc(O)c(CC=C(C)C)c2)OC(=O)C(O)=C1c1ccc(O)cc1
[1]
  Potency: inactive
[2]
  Potency: inactive
[3]
  Potency: inactive

## C/C(=C\CC[C@H](CO)[C@@H]1CC[C@]2(C)C3=C(CC[C@@]12C)[C@@]1(C)CCC(=O)C(C)(C)C1CC3)C(=O)O (stereo partly specified)
[2]
  Potency: inactive

## C=C1CC2C3(C)C(O)CC(=O)C(C)(C)C3C(O)C(OC(C)=O)C2(C)C2C(=O)OC(C)(C(=O)OC)C(=O)C12C (stereo unspecified)
[1]
  Potency: inactive
[4]
  Potency: inactive
[3]
  Potency: inactive

## C=C1CCC2C(C)(C(=O)O)CCCC2(C)C1CC/C(C)=C\CO (stereo unspecified)
[1]
  Potency: inactive
[4]
  Potency: inactive
[3]
  Potency: inactive

## O=C(/C=C/c1ccc(O)cc1)O[C@@H]1C[C@@](O)(C(=O)O)C[C@@H](O)[C@@H]1O
[2]
  Potency: inactive

## Cc1[nH]c2ccccc2c1CC(=O)N[C@@H](Cc1ccccc1)C(=O)N(C)c1ccccc1
[1]
  Potency: inactive
[4]
  Potency: inactive
[3]
  Potency: inactive

## CCCCNc1nc(N)c2[nH]c(=O)n(Cc3ccc(OCCN(C)C)nc3)c2n1
[1]
  Potency: inactive
[4]
  Potency: inactive
[3]
  Potency: inactive

## C=CC(C)(C)C12Nc3c(ccc4c3OC(C)(C)C=C4)C1(O)CC1C(=O)N3CCCC3C(=O)N12 (stereo unspecified)
[1]
  Potency: inactive
[4]
  Potency: inactive
[3]
  Potency: inactive

## OC[C@@]1(O)CO[C@H](OC[C@H]2O[C@@H](OC(CCCCc3ccc(O)cc3)CCc3ccc(O)cc3)[C@H](O[C@H]3OC[C@](O)(CO)[C@H]3O)[C@@H](O)[C@@H]2O)[C@@H]1O (stereo partly specified)
[2]
  Potency: inactive

## C=C(CCO[C@@H]1O[C@H](CO)[C@@H](O)[C@H](O)[C@H]1O)C(=O)O
[1]
  Potency: inactive
[4]
  Potency: inactive
[3]
  Potency: inactive

## C=CC1(C)CC2CCC3C(C)(C(=O)O)CCCC3(C)C2=CC1=O (stereo unspecified)
[1]
  Potency: inactive
[4]
  Potency: inactive
[3]
  Potency: inactive

## N=C(N)c1ccc2nc(-c3cc(CC(=O)NC(CC(=O)O)C(=O)O)cc(-c4cc(S(N)(=O)=O)ccc4O)c3O)[nH]c2c1 (stereo unspecified)
[1]
  Potency: inactive
[2]
  Potency: inactive
[3]
  Potency: inactive

## COc1cc(C2CC(=O)Nc3c2cc(Br)c2ccccc32)cc(OC)c1OC (stereo unspecified)
[1]
  Potency: inactive
[4]
  Potency: inactive
[3]
  Potency: inactive

## C[C@H]1CC[C@H]2[C@@H](C=C[C@@](C)(O)[C@]2(C)C(=O)CCO)C1
[2]
  Potency: inactive

## COC(=O)c1cc(OC)cc(OC)c1C(=O)c1c(OC)cc2c(c1O)C1CCC(O)C(C)(O2)O1 (stereo unspecified)
[1]
  Potency: inactive
[4]
  Potency: inactive
[3]
  Potency: inactive

## COc1cc(OC)cc(-c2ccc3c(-c4ccc(F)cc4)[nH]nc3n2)c1
[1]
  Potency: inactive
[4]
  Potency: inactive

## C=C[C@H]1[C@H](O[C@@H]2O[C@H](CO)[C@@H](O)[C@H](O)[C@H]2O)OC=C(C(=O)OC)[C@H]1CC=O
[1]
  Potency: inactive
[4]
  Potency: inactive
[3]
  Potency: inactive

## Cc1ccc(C)c(S(=O)(=O)n2cnc3ccccc32)c1
[1]
  Potency: inactive
[4]
  Potency: inactive
[3]
  Potency: inactive

## C/C=C/C=C/[C@@H]1O[C@](O)([C@H](CC)C(=O)NC/C=C/C=C(\C)[C@@H](OC)[C@@H](C)[C@@H]2O[C@H](/C=C/C=C/C=C(\C)C(=O)c3c(O)ccn(C)c3=O)[C@H](O)[C@@H]2O)[C@H](O)[C@H](O)C1(C)C
[1]
  outcome: inactive [at 9.29 µM]
[4]
  Potency: inactive
[3]
  Potency: inactive

## O=C(c1ccc(Cl)c([N+](=O)[O-])c1)N1CCN(c2ccccc2F)CC1
[1]
  Potency: inactive
[4]
  Potency: inactive
[3]
  Potency: inactive

## CCOc1ncc(S(=O)(=O)N2CCN(CC)CC2)cc1-c1nc2c(CC)n(CCOC)nc2c(=O)[nH]1
[1]
  Potency: inactive
[4]
  Potency: inactive
[3]
  Potency: inactive

## COc1cnc(-n2cnc(C)n2)c2[nH]cc(C(=O)C(=O)N3CCN(C(=O)c4ccccc4)CC3)c12
[1]
  Potency: inactive
[4]
  Potency: inactive
[3]
  Potency: inactive

## C=C1C(O)C(OC(=O)c2ccccc2)C2C(C)(C(=O)O)CCCC2(C)C1CC/C(C)=C\CO (stereo unspecified)
[2]
  Potency: inactive

## C[C@@H]1O[C@@H](OC[C@H]2O[C@@H](OCc3ccccc3)[C@H](O)[C@@H](O)[C@@H]2O)[C@H](O)[C@H](O)[C@H]1O
[2]
  Potency: inactive

## CC(O)C1NC(=O)C2CCCN2C1=O (stereo unspecified)
[1]
  Potency: inactive
[4]
  Potency: inactive
[3]
  Potency: inactive

## CCCc1[nH]nc2c1C(c1cc(Cl)cc(Cl)c1O)C(C#N)=C(N)O2 (stereo unspecified)
[1]
  Potency: inactive
[3]
  Potency: inactive

## O=C(/C=C/c1ccc(O)cc1)OC[C@H]1O[C@@H](O/C(=C\c2ccccc2)C(=O)O)[C@H](O)[C@@H](O)[C@@H]1O
[1]
  Potency: inactive
[4]
  Potency: inactive
[3]
  Potency: inactive

## Cc1nnc(-c2ccc3occ(-c4ccc(S(C)=O)cc4)c3c2)o1 (stereo unspecified)
[1]
  Potency: inactive
[4]
  Potency: inactive

## C=C1C(OC(C)=O)CCC2(C)CC3(O)OC(=O)C(C)=C3CC12 (stereo unspecified)
[1]
  Potency: inactive
[4]
  Potency: inactive
[3]
  Potency: inactive
